According to publication PMC9911399, “Two distinct binding modes provide the RNA-binding protein RbFox with extraordinary sequence specificity”:
Where a chain is given by its changes, count along the chain named. Over roughly 16,000 sequences, “ka relative to ugcaugu” has its median near 0.0091; the highest 2% begin near 0.032. The sample holds the highest values, similar sequences and a random draw of the others, so the mix is not that of the screen.

T1: RBFOX1 RRM (Homo sapiens, UniProt Q9NWB1 109-208)
T1 sequence: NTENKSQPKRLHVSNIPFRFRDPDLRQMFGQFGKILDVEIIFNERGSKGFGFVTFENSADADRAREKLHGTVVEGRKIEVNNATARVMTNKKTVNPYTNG

B1: CGCUAUU (DNA:RNA)
RNA: GGGAGACCGGAAUUCAGAUUGUCCCGCUAUUUUAAAUCCCGUCGUAGCCACCA
DNA 1: CAATCTGAATTCCGGTCTCCC
DNA 2: TGGTGGCTACGACGGGATT
B2: UAGAUGA (DNA:RNA)
RNA: GGGAGACCGGAAUUCAGAUUGUCCUAGAUGAUUAAAUCCCGUCGUAGCCACCA
DNA 1: CAATCTGAATTCCGGTCTCCC
DNA 2: TGGTGGCTACGACGGGATT
B3: CUGGGUU (DNA:RNA)
RNA: B1 RNA with G26U, C27G, U28G, A29G
DNA 1: CAATCTGAATTCCGGTCTCCC
DNA 2: TGGTGGCTACGACGGGATT
B4: CUGGUUC (DNA:RNA)
RNA: B1 RNA with G26U, C27G, U28G, A29U, U31C
DNA 1: CAATCTGAATTCCGGTCTCCC
DNA 2: TGGTGGCTACGACGGGATT
B5: UGCUGGG (DNA:RNA)
RNA: B1 RNA with C25U, A29G, U30G, U31G
DNA 1: CAATCTGAATTCCGGTCTCCC
DNA 2: TGGTGGCTACGACGGGATT
B6: CCCCUGG (DNA:RNA)
RNA: B1 RNA with G26C, U28C, A29U, U30G, U31G
DNA 1: CAATCTGAATTCCGGTCTCCC
DNA 2: TGGTGGCTACGACGGGATT
B7: UGGGUUG (DNA:RNA)
RNA: B2 RNA with A26G, A28G, G30U, A31G
DNA 1: CAATCTGAATTCCGGTCTCCC
DNA 2: TGGTGGCTACGACGGGATT
B8: UGGGGGG (DNA:RNA)
RNA: B2 RNA with A26G, A28G, U29G, A31G
DNA 1: CAATCTGAATTCCGGTCTCCC
DNA 2: TGGTGGCTACGACGGGATT
B9: UGGUUCU (DNA:RNA)
RNA: B1 RNA with C25U, C27G, A29U, U30C
DNA 1: CAATCTGAATTCCGGTCTCCC
DNA 2: TGGTGGCTACGACGGGATT
B10: UGGUUUU (DNA:RNA)
RNA: B1 RNA with C25U, C27G, A29U
DNA 1: CAATCTGAATTCCGGTCTCCC
DNA 2: TGGTGGCTACGACGGGATT
B11: UGGGUUU (DNA:RNA)
RNA: B1 RNA with C25U, C27G, U28G, A29U
DNA 1: CAATCTGAATTCCGGTCTCCC
DNA 2: TGGTGGCTACGACGGGATT
B12: UGGGUUC (DNA:RNA)
RNA: B2 RNA with A26G, A28G, G30U, A31C
DNA 1: CAATCTGAATTCCGGTCTCCC
DNA 2: TGGTGGCTACGACGGGATT
B13: UGUUGGG (DNA:RNA)
RNA: B1 RNA with C25U, C27U, A29G, U30G, U31G
DNA 1: CAATCTGAATTCCGGTCTCCC
DNA 2: TGGTGGCTACGACGGGATT
B14: UCCUGGG (DNA:RNA)
RNA: B1 RNA with C25U, G26C, A29G, U30G, U31G
DNA 1: CAATCTGAATTCCGGTCTCCC
DNA 2: TGGTGGCTACGACGGGATT
B15: AAAUAAA (DNA:RNA)
RNA: B1 RNA with C25A, G26A, C27A, U30A, U31A
DNA 1: CAATCTGAATTCCGGTCTCCC
DNA 2: TGGTGGCTACGACGGGATT
B16: AAAGAGU (DNA:RNA)
RNA: B1 RNA with C25A, G26A, C27A, U28G, U30G
DNA 1: CAATCTGAATTCCGGTCTCCC
DNA 2: TGGTGGCTACGACGGGATT
B17: AGUGGCG (DNA:RNA)
RNA: B1 RNA with C25A, C27U, U28G, A29G, U30C, U31G
DNA 1: CAATCTGAATTCCGGTCTCCC
DNA 2: TGGTGGCTACGACGGGATT
B18: CUCUGUC (DNA:RNA)
RNA: B1 RNA with G26U, A29G, U31C
DNA 1: CAATCTGAATTCCGGTCTCCC
DNA 2: TGGTGGCTACGACGGGATT
B19: GUGCGCC (DNA:RNA)
RNA: B2 RNA with U25G, A26U, A28C, U29G, G30C, A31C
DNA 1: CAATCTGAATTCCGGTCTCCC
DNA 2: TGGTGGCTACGACGGGATT
B20: CUUACGG (DNA:RNA)
RNA: B2 RNA with U25C, A26U, G27U, U29C, A31G
DNA 1: CAATCTGAATTCCGGTCTCCC
DNA 2: TGGTGGCTACGACGGGATT
B21: UGGUUGG (DNA:RNA)
RNA: B2 RNA with A26G, A28U, A31G
DNA 1: CAATCTGAATTCCGGTCTCCC
DNA 2: TGGTGGCTACGACGGGATT
B22: CGGUUGC (DNA:RNA)
RNA: B1 RNA with C27G, A29U, U30G, U31C
DNA 1: CAATCTGAATTCCGGTCTCCC
DNA 2: TGGTGGCTACGACGGGATT
B23: CUGGGGU (DNA:RNA)
RNA: B1 RNA with G26U, C27G, U28G, A29G, U30G
DNA 1: CAATCTGAATTCCGGTCTCCC
DNA 2: TGGTGGCTACGACGGGATT
B24: UGGUUGC (DNA:RNA)
RNA: B2 RNA with A26G, A28U, A31C
DNA 1: CAATCTGAATTCCGGTCTCCC
DNA 2: TGGTGGCTACGACGGGATT
B25: UGGGGUU (DNA:RNA)
RNA: B1 RNA with C25U, C27G, U28G, A29G
DNA 1: CAATCTGAATTCCGGTCTCCC
DNA 2: TGGTGGCTACGACGGGATT
B26: UGGGGGU (DNA:RNA)
RNA: B2 RNA with A26G, A28G, U29G, A31U
DNA 1: CAATCTGAATTCCGGTCTCCC
DNA 2: TGGTGGCTACGACGGGATT
B27: UCAAACU (DNA:RNA)
RNA: B1 RNA with C25U, G26C, C27A, U28A, U30C
DNA 1: CAATCTGAATTCCGGTCTCCC
DNA 2: TGGTGGCTACGACGGGATT
B28: AUUAGUA (DNA:RNA)
RNA: B2 RNA with U25A, A26U, G27U, U29G, G30U
DNA 1: CAATCTGAATTCCGGTCTCCC
DNA 2: TGGTGGCTACGACGGGATT
B29: CGGAAGU (DNA:RNA)
RNA: B1 RNA with C27G, U28A, U30G
DNA 1: CAATCTGAATTCCGGTCTCCC
DNA 2: TGGTGGCTACGACGGGATT
B30: UCUUCCA (DNA:RNA)
RNA: B2 RNA with A26C, G27U, A28U, U29C, G30C
DNA 1: CAATCTGAATTCCGGTCTCCC
DNA 2: TGGTGGCTACGACGGGATT
B31: GCCCGCU (DNA:RNA)
RNA: B1 RNA with C25G, G26C, U28C, A29G, U30C
DNA 1: CAATCTGAATTCCGGTCTCCC
DNA 2: TGGTGGCTACGACGGGATT
B32: GCCUUGC (DNA:RNA)
RNA: B1 RNA with C25G, G26C, A29U, U30G, U31C
DNA 1: CAATCTGAATTCCGGTCTCCC
DNA 2: TGGTGGCTACGACGGGATT
B33: GCCUGUC (DNA:RNA)
RNA: B1 RNA with C25G, G26C, A29G, U31C
DNA 1: CAATCTGAATTCCGGTCTCCC
DNA 2: TGGTGGCTACGACGGGATT
B34: CCGCCUG (DNA:RNA)
RNA: B1 RNA with G26C, C27G, U28C, A29C, U31G
DNA 1: CAATCTGAATTCCGGTCTCCC
DNA 2: TGGTGGCTACGACGGGATT
B35: GCCUGUG (DNA:RNA)
RNA: B1 RNA with C25G, G26C, A29G, U31G
DNA 1: CAATCTGAATTCCGGTCTCCC
DNA 2: TGGTGGCTACGACGGGATT
B36: GCCCCUG (DNA:RNA)
RNA: B1 RNA with C25G, G26C, U28C, A29C, U31G
DNA 1: CAATCTGAATTCCGGTCTCCC
DNA 2: TGGTGGCTACGACGGGATT
B37: GCUGCUU (DNA:RNA)
RNA: B1 RNA with C25G, G26C, C27U, U28G, A29C
DNA 1: CAATCTGAATTCCGGTCTCCC
DNA 2: TGGTGGCTACGACGGGATT
B38: CGCCUGC (DNA:RNA)
RNA: B1 RNA with U28C, A29U, U30G, U31C
DNA 1: CAATCTGAATTCCGGTCTCCC
DNA 2: TGGTGGCTACGACGGGATT
B39: GCCCUGC (DNA:RNA)
RNA: B2 RNA with U25G, A26C, G27C, A28C, A31C
DNA 1: CAATCTGAATTCCGGTCTCCC
DNA 2: TGGTGGCTACGACGGGATT
B40: CGCCUUG (DNA:RNA)
RNA: B1 RNA with U28C, A29U, U31G
DNA 1: CAATCTGAATTCCGGTCTCCC
DNA 2: TGGTGGCTACGACGGGATT
B41: GCUUGCC (DNA:RNA)
RNA: B1 RNA with C25G, G26C, C27U, A29G, U30C, U31C
DNA 1: CAATCTGAATTCCGGTCTCCC
DNA 2: TGGTGGCTACGACGGGATT
B42: GCCUGCU (DNA:RNA)
RNA: B1 RNA with C25G, G26C, A29G, U30C
DNA 1: CAATCTGAATTCCGGTCTCCC
DNA 2: TGGTGGCTACGACGGGATT

target: T1, RBFOX1 RRM; test: EMSA; HiTS-Eq, 1 nM pool, 10 min; buffer printed only for the single-RNA assays: 10 mM Tris pH 7.5, 150 mM NaCl, 3.4 mM EDTA, 0.001% NP-40, 30 C; settings: tags: His6 N-terminal (pET28a); label: 5' 32P
How it was run: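 Purified wild-type or mutant RbFox RRM at increasing concentrations was equilibrated with 1 nM of 5′-radiolabelled RNA carrying 7 randomized nucleotides for 10 min in 50 µL. Unbound RNA was separated by 8% native PAGE and sequenced. Relative association constants came from read-count changes of each RNA species compared with the control reaction, normalised to the cognate motif.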

| Binder | binding signal |
| --- | --- |
| B1 | 0.00582 KA relative to UGCAUGU |
| B2 | 0.0121 KA relative to UGCAUGU |
| B3 | 0.0262 KA relative to UGCAUGU |
| B4 | 0.0321 KA relative to UGCAUGU |
| B5 | 0.0153 KA relative to UGCAUGU |
| B6 | 0.0109 KA relative to UGCAUGU |
| B7 | 0.0558 KA relative to UGCAUGU |
| B8 | 0.0192 KA relative to UGCAUGU |
| B9 | 0.019 KA relative to UGCAUGU |
| B10 | 0.0278 KA relative to UGCAUGU |
| B11 | 0.0379 KA relative to UGCAUGU |
| B12 | 0.0352 KA relative to UGCAUGU |
| B13 | 0.00877 KA relative to UGCAUGU |
| B14 | 0.00619 KA relative to UGCAUGU |
| B15 | 0.000652 KA relative to UGCAUGU |
| B16 | 0.00527 KA relative to UGCAUGU |
| B17 | 0.0184 KA relative to UGCAUGU |
| B18 | 0.00978 KA relative to UGCAUGU |
| B19 | 0.0184 KA relative to UGCAUGU |
| B20 | 0.00764 KA relative to UGCAUGU |
| B21 | 0.0294 KA relative to UGCAUGU |

| Binder | binding signal |
| --- | --- |
| B22 | 0.0256 KA relative to UGCAUGU |
| B23 | 0.018 KA relative to UGCAUGU |
| B24 | 0.0455 KA relative to UGCAUGU |
| B25 | 0.036 KA relative to UGCAUGU |
| B26 | 0.0229 KA relative to UGCAUGU |
| B27 | 0.00177 KA relative to UGCAUGU |
| B28 | 0.00672 KA relative to UGCAUGU |
| B29 | 0.0236 KA relative to UGCAUGU |
| B30 | 0.00385 KA relative to UGCAUGU |
| B31 | 0.0168 KA relative to UGCAUGU |
| B32 | 0.0319 KA relative to UGCAUGU |
| B33 | 0.0275 KA relative to UGCAUGU |
| B34 | 0.0178 KA relative to UGCAUGU |
| B35 | 0.034 KA relative to UGCAUGU |
| B36 | 0.016 KA relative to UGCAUGU |
| B37 | 0.0216 KA relative to UGCAUGU |
| B38 | 0.0343 KA relative to UGCAUGU |
| B39 | 0.0133 KA relative to UGCAUGU |
| B40 | 0.0242 KA relative to UGCAUGU |
| B41 | 0.0307 KA relative to UGCAUGU |
| B42 | 0.0359 KA relative to UGCAUGU |
